Measurements taken from PubChem BioAssay AID1241 (SRMLSC, 2008).
About 840 (70%) of roughly 1,200 compounds were called active. The rule behind the calls is not given here. So high a share suggests a set chosen from earlier hits. These entries were drawn from the full list. Entries with a potency or affinity are not part of this list.

test: NF-kB promoter reporter activators, neuronal cells, dose response, cell-based, SH-SY5Y, luciferase (AID 1241); conditions: series mostly up to 30 µM

Fold induction over control, inactive:
C(=C\c1nc(-c2ccccc2)no1)/c1ccccc1
CNc1oc(/C=C/c2ccccc2)nc1C#N
CCc1ccc(-c2nn(-c3ccccc3)cc2CSC(=N)N)cc1
O=C(Nc1ccc2c(c1)OCCO2)c1cccs1
Cc1cccc(-c2noc(-c3ccc(Cl)cc3[N+](=O)[O-])n2)c1
Cc1ccccc1-c1noc(-c2ccccc2F)n1
COc1ccc(-c2cc(=O)c3cc(C)ccc3[nH]2)cc1
CCOC(=O)c1sc(-c2ccc(OC)cc2)cc1N
Nc1nc(-c2ccc3c(c2)CCCC3)cs1
N#CC(=C1CCCC1)c1nc(-c2ccccc2)cs1
O=c1oc2cc(Br)ccc2n1CSC1=NCCS1
CCCCOC(=O)Nc1ccc2c(C)cc(=O)oc2c1
O=C(Nc1ccc(Cl)cc1)c1ccc(Br)cc1F
Cc1ccc(C(=O)Nc2ccc3c(c2)nc2n3CCSC2)cc1
CN1C(=O)/C(=C\C=C2/CCCN2C)N(C)C1=S
Nc1nonc1-c1noc(COc2ccccc2Cl)n1
COc1ccc(C(=O)NNC(=S)Nc2ccccc2)cc1
Cc1cccc(Nc2nc3c(s2)CCCC3)c1
COc1ccccc1CNc1ccc(CNc2ncn[nH]2)cc1
Oc1ccccc1CNc1ccc(Br)cn1
O=C(NCCCn1ccnc1)c1cc(-c2ccccc2)on1
O=C(NCCCN1CCOCC1)c1cc(-c2cccs2)on1
Cc1csc2nc(CSc3ccc(Cl)cc3)cn12
O=C(Cc1cn2ccsc2n1)OCc1ccccc1
CCOc1cccc2cc(-c3csc(NC(=O)CCC(=O)NCCCN4CCC(C)CC4)n3)c(=O)oc12
Cc1ccc(Nc2ncnc3c2oc2ccccc23)cc1
Cc1ccc(N2C(=O)C(NC(=O)c3ccccc3)(C(F)(F)F)C3=C2CC(C)(C)CC3=O)cc1 (stereo unspecified)
COCCn1nnnc1C(CC(C)C)N1CCN(c2cccc(OC)c2)CC1 (stereo unspecified)
CC(C)(C)NC(=O)C[n+]1ccc(C(N)=O)cc1
O=C(NCC1CCCO1)c1cc(-c2ccccc2)on1 (stereo unspecified)
COc1ccc2c(c1)CCc1c(C(=O)NCC(C)C)noc1-2
C/C(=N\NC(=O)c1ccoc1C)c1cccnc1
CC(/C=N/NC(=O)c1cccs1)=C\c1ccco1
Cc1ccc(N=C/C(C(=O)C(F)(F)F)=C(\O)c2ccco2)cc1Cl
CC(=O)CSc1ncnc2c1cnn2-c1ccccc1
O=[N+]([O-])c1ccc(F)cc1OCc1nc(-c2cccs2)no1
Cc1ccccc1-c1nnc(SCc2ccccc2F)o1
CCCn1c(/C=C/c2ccccc2)nc2ccccc21
CCCCCNc1nc(-c2ccccc2)cs1
COc1ccc(-c2csc(-c3ccc(C(=O)O)cc3)n2)cc1
CC1=C/C(=N\OS(=O)(=O)c2ccccc2)C(C(C)C)=CC1=O
CCOc1ccc2ccccc2c1CNCCN1CCOCC1
COc1ccccc1-c1noc(-c2ccccc2)n1
CC(=O)Nc1ccc(-c2cn3cc(C)ccc3n2)cc1
CCOc1ccc(/C=N/n2c(SC)nnc2-c2ccccc2)cc1OCC
CC(=O)Oc1ccc(/C=N/NC(=S)Nc2ccccc2)cc1
O=C(Cc1ccccc1F)Nc1ccc(SC(F)F)cc1
Cc1nc(NC(=O)c2cccs2)ccc1Br
Cc1ccc(C(=O)Nc2ccc3nc(C)sc3c2)s1
O=C(NC(=S)Nc1cccc(-c2ccc(CO)o2)c1)c1cccs1
COC(=O)c1ccc2nc(NC(=O)C(C)C)sc2c1
CN(C)CCCN(C(=O)/C=C/c1cccs1)c1nc2c(F)cccc2s1
CC1Cc2ccccc2N1C(=O)/C=C/c1cccc(F)c1 (stereo unspecified)
CN1C(=O)/C(=C/C=C2\SCCN2C)N(C)C1=S
O=C(/C=C/Sc1ccccc1)c1ccccc1
C=C(C(=O)c1ccccc1)C(C)C(=C)C(=O)c1ccccc1
Cc1cccc(/C(N)=N/OC(=O)c2ccco2)c1
O=C(N/N=C\c1ccc(Oc2ccccc2)cc1)c1csnn1
O=C(/C(C=Nc1ccc(Br)cc1)=C(/O)c1ccco1)C(F)(F)F
O=C1/C(=C/c2cccs2)CCC1C1CCCC1 (stereo unspecified)
CC1=CC(c2ccccc2)=Nc2ccc(C)cc2N1
O=C(c1ccccc1)c1nnc(-c2ccccc2F)o1
COc1ccc(C2=NN(C(C#N)c3ccc(OC)cc3)C(c3ccccc3)C2)cc1 (stereo unspecified)
CN1CCN(Cc2nc3ccccc3c(=O)n2Cc2nc(-c3ccc4ccccc4c3)cs2)CC1
CCOc1ccc(-c2nc3ccccc3c(=O)o2)cc1
CCSc1ncc(/C=N/Nc2ccc(Cl)cc2)n1C
CCOC(=O)c1[nH]c2c(c1C)C(=O)CC(c1ccco1)C2 (stereo unspecified)
CCCC(O)(CCC)C(=O)NN(C(=O)CCl)c1ccccc1
O=C(O)CCCNC(=O)Nc1ccccc1
CC(C)c1cc(C(=O)Nc2cc(Cl)ccc2O)no1
O=c1[nH][nH]cc1C=Nc1ccccc1O
O=c1oc2cc(Cl)ccc2n1CSc1nc2ccccc2s1
CN1CCN(Cc2cc(Cl)c3cccnc3c2OC(=O)c2cccs2)CC1
CCOC(=O)CC(=O)CSc1nc2ccc(C)cc2cc1C#N
COC(=O)CSc1nc2ccc(C)cc2cc1C#N
COCCNC(=O)c1cc(-c2cccs2)on1
O=c1[nH]c(=O)n([C@H]2C[C@H](O)[C@@H](CO)O2)cc1C(F)(F)F
COc1cc(C(Nc2ccccn2)c2ccc3ccc(C)nc3c2O)cc(OC)c1O (stereo unspecified)
Cc1c(NC(=O)CSc2cccc3cccnc23)c(=O)n(-c2ccccc2)n1C
Cc1ccc(COn2c(-c3ccc(Cl)cc3)nc3ccc([N+](=O)[O-])cc32)cc1
CCOC(=O)C(C)On1c(-c2ccc(Cl)cc2)nc2ccc([N+](=O)[O-])cc21 (stereo unspecified)
